Source: PubChem
A selection: hits, their analogues and other compounds. The true share with any hit is near 17%.
TDP1 cell noCPT – qHTS for Inhibitors of human tyrosyl-DNA phosphodiesterase 1 (TDP1): qHTS in cells in absence of CPT | 15% of 420,000 active | DT40 Tdp1-/- hTDP1 cells, no CPT, ATP luminescence, 48 h | Potency, µM (doses to about 46.2 µM), without a hit: at the highest dose activity change, negative = growth inhibition, usual class: inhibitors; further: on the % scale 0 is the no-effect control and ±100 the full control effect; nearly all actives have a fitted effect of over 55% in size
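Stably hTDP1-transfected Tdp1-null chicken DT40 cells were treated with library compounds minus camptothecin and grown for at least 48 hr at 37 °C, after which cellular ATP was quantified by luminescence.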
ATXN2 expr inh – inhibitors of ATXN2 expression | HEK-293 ATXN2-luciferase reporter, luminescence, 24 h | Potency, µM (titrated, usually from 57 µM), for the others: at the highest dose activity change, negative = inhibition, hits mostly inhibitors | 0.72% of 360,000 active; further: on the % scale 0 is the no-effect control and ±100 the full control effect; nearly all actives have a fitted effect of over 55% in size
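qHTS (up to 57 uM final) was run with 24 h compound exposure of reporter cells at 37 °C. Each well was multiplexed: SteadyGlo luminescence measured ATXN2-luciferase expression after a fluorogenic Gly-Phe-AFC viability readout (25 uM final).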
TDP1 cell CPT – growth inhibition of DT40 Tdp1-/-;hTDP1 cells with camptothecin (screen for TDP1 inhibitors); chicken DT40 Tdp1-/-;hTDP1 cells + 20 nM CPT, ATP luminescence, 48 h; Potency, µM (top dose mostly 46.2 µM), inactives show top-dose activity change, negative = growth inhibition, actives largely listed as inhibitors; 12% of 420,000 active; AID 686979; further: on the % scale 0 is the no-effect control and ±100 the full control effect; nearly all actives have a fitted effect of over 55% in size
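Chicken DT40 Tdp1-/- cells complemented with human TDP1, 400 cells/well, exposed to compounds plus 20 nM camptothecin for at least 48 h at 37 C; viability read as ATP content by CellTiter-Glo luminescence.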
ATXN viability – viability counter-screen for ATXN expression inhibitors | S2 cells (HEK-293 line with an ATXN2-luciferase reporter) viability, CellTiter-Fluor protease fluorescence, 24 h | Potency, µM (highest dose often 56.7 µM), most hits filed as cytotoxic | 0.49% of 400,000 active; further: nearly all actives have a fitted effect of over 40% in size
HepG2 tox – kills HepG2 cells in TGF-b inhibitor counter-screen | HepG2 CAGA-GFP viability, ATP luminescence, 18 h | Potency, µM (doses to about 46.1 µM), for the others: at the highest dose activity change, negative = cytotoxicity, actives largely listed as cytotoxic | AID 588856 | 0.76% of 410,000 active
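HepG2 CAGA-GFP cells (1000/well, DMEM with 1% FBS) received compound, then TGF-beta at 500 pg/mL final, and were incubated 18 hours at 37 degrees C. Viability was read by CellTiter-Glo luminescence. Media-only wells were set as complete cell-killing and DMSO as no toxicity.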
TGFb SMAD3 inh – inhibitors of TGF-b signaling; Potency, µM (doses to about 46.1 µM), for inactives: at the top dose activity, negative = inhibition, actives largely listed as inhibitors; 1.2% of 410,000 active; HepG2 CAGA-GFP TGF-b/SMAD3 reporter, GFP fluorescence, 18 h; TGF-beta stimulated, 500 pg/mL final; further: on the % scale 0 is the no-effect control and ±100 the full control effect; nearly all actives have a fitted effect of over 65% in size
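Per well, imaged GFP fluorescence of HEPG2 CAGA-GFP cells gives the signal; cells get compound, then TGF-beta (500 pg/mL final), 18 h at 37 degrees C; %Activity versus -TGF-beta and +DMSO controls.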
An asterisk follows results filed as active; i = inactive; ? = inconclusive; . = not tested or not shown; [ ] = another dose, or the depositor's remark. The call rests on the fitted dose curve; in most records, active means well fitted curve in the direction sought with a large enough effect; inconclusive means small, poorly fitted or top-dose-only effect, or another doubt; inactive means no such curve, though single readings can be large; an effect the other way counts as inactive or inconclusive. Potency means the concentration at half of the fitted maximal effect.

SMILES	TDP1 cell noCPT	ATXN2 expr inh	TDP1 cell CPT	ATXN viability	HepG2 tox	TGFb SMAD3 inh
CC1(C)COC(c2cc3c(cc2Br)OCO3)OC1	-19%	6%	-17%	i	-2%	-3%
O=C(NC(CO)Cc1ccc([N+](=O)[O-])cc1)C(Cl)Cl (stereo not given)	9.2µM*	-7%	16µM*	i	-11%	-10%
CCCCN(C)c1c(C)nc2ccc(C(=O)Nc3ccc(OC)c(OC)c3)cn12	15µM*	-26%	?	?	-4%	-3%
CN(C)C(CNc1ccc(C(N)=O)cc1[N+](=O)[O-])c1ccccc1 (stereo not given)	-22%	-7%	-7%	i	-18%	11%
O=C(c1ccc2c(c1)N(Cc1cccc(Cl)c1)C(=O)c1ccccc1S2(=O)=O)N1CCC(Cc2ccccc2)CC1	4.1µM*	.	4.1µM*	.	-37%	-20%
CCCCCCN1C[C@@H](n2cc(C3CC3)nn2)[C@H](O)C[C@@H]1c1ccc(Cl)cc1	?	?	?	?	-107%	?
Cc1cccc(CNC(=O)c2ccc3nc(Cc4ccccc4)oc3c2)c1	23µM*	-6%	21µM*	?	-34%	-3%
CCOc1ccccc1NC(=O)c1ccc(NC(=O)c2ccco2)cc1	16µM*	-8%	?	i	-7%	?
CC(NC(=O)CN1C(=O)NC2(CCCCC2)C1=O)c1ccc(S(N)(=O)=O)cc1 (stereo not given)	-5%	-8%	?	i	17%	17%
Cc1ccccc1OCc1nc2ccccc2c(=O)n1/N=C/c1c[nH]c2ccccc12	-101%	-29%	-68%	i	-33%	?
Cc1nc2c(-c3ccccc3)cnn2c(N2CCOCC2)c1C	-26%	113%	-15%	i	-14%	0%
COc1ccc(NC(=O)/C=C/c2cc(Br)ccc2OC)cc1	21µM*	-16%	?	i	-9%	10%
CN(C)c1ccc(-c2ccnc3c2CC(C)(C(=O)NCCC(F)(F)F)O3)cc1 (stereo not given)	5.8µM*	-21%	7.3µM*	i	-15%	-5%
Cc1noc(C)c1C(=O)OCC(=O)Nc1ccccc1C(=O)NC(C)c1ccccc1 (stereo not given)	21µM*	-8%	29µM*	i	-2%	3%
Nc1ccccc1Sc1ccccc1[N+](=O)[O-]	?	-9%	-5%	i	-1%	0%
O=C1c2[nH]nc(-c3ccccc3O)c2C(c2cccc(Br)c2)N1Cc1ccncc1 (stereo not given)	1.2µM*	?	2.9µM*	11µM*	-38%	?
C=CCNC(=O)c1c(CSc2ccc(F)cc2)noc1C(=O)NCCC	-9%	7%	-9%	i	1%	7%
CCOc1ccc(NC(=O)Nc2ccon2)cc1	?	80%	?	i	-8%	3%
CCN1CCN=C1Nc1ccccc1	5%	11%	9%	i	-1%	8%
COc1ccc(C(=O)COc2ccc3c(C)cc(=O)oc3c2)cc1	?	.	-20%	i	-1%	25%
Cc1ccc(NC(=O)CN2C=NS(=O)(=O)c3ccccc32)c(C)c1	-16%	4%	-14%	i	-4%	?
Cc1ncc(CO)n1Cc1ccc(Cl)cc1	-25%	.	-18%	i	0%	-1%
Cc1cc(CN(Nc2ccccc2)c2ccccc2)cc(C)n1	15µM*	.	?	i	-12%	-4%
COc1cc(/C=C/C(=O)OC2CC3CCC2(C)C3(C)C)ccc1O (stereo not given)	16µM*	-29%	18µM*	?	-111%	?
CCOC(=O)c1c(C)c(C(=O)NCc2ccc(Cl)cc2)c(C)n1CC	26µM*	-13%	?	i	3%	13%
SMILES	TDP1 cell noCPT	ATXN2 expr inh	TDP1 cell CPT	ATXN viability	HepG2 tox	TGFb SMAD3 inh
COc1ccc(Cl)cc1C=CC=NNS(=O)(=O)c1ccc(C)cc1	16µM*	-10%	18µM*	i	2%	-11%
CC1(C(=O)NCc2ccccc2)CSCC(=O)N1Cc1cccc(C(F)(F)F)c1 (stereo not given)	?	.	18µM*	.	.	.
O=c1ccn(Cc2ccccc2)c2ccccc12	13µM*	0%	12µM*	i	-12%	?
O=C1OCCN1C(=O)[C@H]1[C@H](c2ccccc2)C(c2ccccc2)=NN1c1ccc(Br)cc1	?	-7%	-26%	.	-26%	?
CC(C)(Oc1ccc(Cl)cc1)C(=O)N1CCN(C(=O)c2ccco2)CC1	-11%	-13%	?	i	-12%	0%
CN1CCN(c2ccc(CNC(=O)c3ccc(-c4ccnn4C)c4ccoc34)cc2)CC1	?	102%	?	i	-20%	18%
COc1cc(C2C(C#N)=C(N)N(c3cccnc3)C3=C2C(=O)CCC3)ccc1O (stereo not given)	-1%	5%	-1%	i	10%	-5%
COc1ccc(CCNC(=O)c2c(C)oc3ncn(C)c(=O)c23)c(OC)c1	-6%	9%	-1%	i	-3%	1%
COc1cc(Cl)c(C)cc1NC(=O)c1cn(C2CCCC2)c(=O)c2c1c1ccccc1n2C	?	-7%	0.65µM*	i	3%	0%
C=C(C)COc1ccc(-c2n[nH]c(C)c2-c2ccc(OC)c(OC)c2)c(O)c1	2.6µM*	-15%	3.7µM*	i	-49%	?
COc1ccccc1/C=C/C(=O)Nc1ccc2c(c1)OCCO2	10µM*	65%	8.2µM*	i	8%	-20%
CC(NC(=O)C(=O)N/N=C\c1cccc([N+](=O)[O-])c1)c1ccccc1 (stereo not given)	-8%	-16%	4%	i	6%	5%
Cc1ccc2c(c1)c1c(n2CC(O)CNC(CO)(CO)CO)CCCC1 (stereo not given)	-27%	-6%	?	i	-9%	2%
Cc1ccc2c(c1)-c1c(cnn1CC(=O)Nc1ccccc1N1CCN(C)CC1)CO2	?	-12%	?	i	-22%	-2%
Cc1cc(=O)c2cc(Br)ccc2n1CC(=O)NCc1ccccc1	?	-6%	?	?	-1%	-16%
